The values that follow come from PubChem BioAssay.

Each structure is given as a SMILES string. Activity calls are given as the source filed them.

Assay [1] can be described thus: binders of probe aFSTL3 on microarray, primary screen, stem cell growth factor project, biochemical, small-molecule microarray, fluorescence 635/667 (AID 1064).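 Also: measures binding of the biotinylated anti-FSTL3 antibody to printed compounds.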 Particulars: higher = more signal.
A short description of assay [2]: binders from COS7 lysate, DM2A8 probe, primary screen, torsin A project, cell lysate, small-molecule microarray, fluorescence 635/667 (AID 1065). The conditions noted are these: higher = more signal, COS7 lysate expressing mutant human TOR1A.
A short description of assay [3]: binders of probe aFGF2 on microarray, primary screen, stem cell growth factor project, biochemical, small-molecule microarray, fluorescence 635/667 (AID 1067).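 Also: measures binding of biotinylated aFGF2 protein to printed compounds on slides; z-score merges feature fluorescence and signal-to-noise across triplicate slides.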 Particulars: higher = more signal.
A short description of assay [4]: binders of probe aFGF10 on microarray, primary screen, stem cell growth factor project, biochemical, small-molecule microarray, fluorescence 635/667 (AID 1071).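 Also: score merges 667 nm spot intensity and signal to noise from triplicate slides.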 The conditions noted are these: higher = more signal.
Assay [5] deals with Neurogenic locus notch homolog protein 2 (Homo sapiens) (UniProt Q04721). The experiment in a line: Notch2 binders on small-molecule microarrays, primary screen, biochemical, small-molecule microarray, 635 nm fluorescence, stem cell growth factors (AID 1073). Particulars: Notch2 binding, higher = more signal.
Assay [6] addresses Pro-neuregulin-1, membrane-bound isoform (Homo sapiens) (UniProt Q02297). Kind of assay: NRG1 binders on small-molecule microarrays, primary screen, psychiatric disease protein project, biochemical, small-molecule microarray, fluorescence 635/667 (AID 1075).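 Also: score combines 667 nm spot fluorescence with signal to noise.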 The conditions noted are these: NRG1 binding, 635 nm fluorescence, higher = more signal.
In assay [7] the test system is Neuregulin-1 EGF-like domain. The experiment in a line: binders of neuregulin-1 EGF-like domain, primary screen, biochemical, small-molecule microarray, 635 nm fluorescence (AID 1081).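 Also: binding of the protein to compounds printed on small-molecule microarray slides.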 The conditions noted are these: small-molecule microarray binding, higher = more signal.
Assay [8] in a line: FRG1 promoter luciferase signal modulators, primary screen, FRG1 inhibition for FSHD, cell-based, C2C12 myotubes, firefly/Renilla luciferase, luminescence (AID 1084). Particulars: higher = more signal, called active from +8 up or from −8 down.
A short description of assay [9]: binders of probe aFST on microarray, primary screen, stem cell growth factor project, biochemical, small-molecule microarray, fluorescence 635/667 (AID 1086).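 Also: score merges 667 nm fluorescence with signal-to-noise of each printed compound spot.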 Particulars: higher = more signal.
The nature of assay [10]: binders of probe aHhip on microarray, primary screen, stem cell growth factor project, biochemical, small-molecule microarray, fluorescence 635/667 (AID 1087).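 Also: score merges spot fluorescence at 667nm with spot signal to noise ratio.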 The conditions noted are these: higher = more signal.

Chain of Neurogenic locus notch homolog protein 2 (Homo sapiens) (Q04721 whole entry, looked up, canonical isoform): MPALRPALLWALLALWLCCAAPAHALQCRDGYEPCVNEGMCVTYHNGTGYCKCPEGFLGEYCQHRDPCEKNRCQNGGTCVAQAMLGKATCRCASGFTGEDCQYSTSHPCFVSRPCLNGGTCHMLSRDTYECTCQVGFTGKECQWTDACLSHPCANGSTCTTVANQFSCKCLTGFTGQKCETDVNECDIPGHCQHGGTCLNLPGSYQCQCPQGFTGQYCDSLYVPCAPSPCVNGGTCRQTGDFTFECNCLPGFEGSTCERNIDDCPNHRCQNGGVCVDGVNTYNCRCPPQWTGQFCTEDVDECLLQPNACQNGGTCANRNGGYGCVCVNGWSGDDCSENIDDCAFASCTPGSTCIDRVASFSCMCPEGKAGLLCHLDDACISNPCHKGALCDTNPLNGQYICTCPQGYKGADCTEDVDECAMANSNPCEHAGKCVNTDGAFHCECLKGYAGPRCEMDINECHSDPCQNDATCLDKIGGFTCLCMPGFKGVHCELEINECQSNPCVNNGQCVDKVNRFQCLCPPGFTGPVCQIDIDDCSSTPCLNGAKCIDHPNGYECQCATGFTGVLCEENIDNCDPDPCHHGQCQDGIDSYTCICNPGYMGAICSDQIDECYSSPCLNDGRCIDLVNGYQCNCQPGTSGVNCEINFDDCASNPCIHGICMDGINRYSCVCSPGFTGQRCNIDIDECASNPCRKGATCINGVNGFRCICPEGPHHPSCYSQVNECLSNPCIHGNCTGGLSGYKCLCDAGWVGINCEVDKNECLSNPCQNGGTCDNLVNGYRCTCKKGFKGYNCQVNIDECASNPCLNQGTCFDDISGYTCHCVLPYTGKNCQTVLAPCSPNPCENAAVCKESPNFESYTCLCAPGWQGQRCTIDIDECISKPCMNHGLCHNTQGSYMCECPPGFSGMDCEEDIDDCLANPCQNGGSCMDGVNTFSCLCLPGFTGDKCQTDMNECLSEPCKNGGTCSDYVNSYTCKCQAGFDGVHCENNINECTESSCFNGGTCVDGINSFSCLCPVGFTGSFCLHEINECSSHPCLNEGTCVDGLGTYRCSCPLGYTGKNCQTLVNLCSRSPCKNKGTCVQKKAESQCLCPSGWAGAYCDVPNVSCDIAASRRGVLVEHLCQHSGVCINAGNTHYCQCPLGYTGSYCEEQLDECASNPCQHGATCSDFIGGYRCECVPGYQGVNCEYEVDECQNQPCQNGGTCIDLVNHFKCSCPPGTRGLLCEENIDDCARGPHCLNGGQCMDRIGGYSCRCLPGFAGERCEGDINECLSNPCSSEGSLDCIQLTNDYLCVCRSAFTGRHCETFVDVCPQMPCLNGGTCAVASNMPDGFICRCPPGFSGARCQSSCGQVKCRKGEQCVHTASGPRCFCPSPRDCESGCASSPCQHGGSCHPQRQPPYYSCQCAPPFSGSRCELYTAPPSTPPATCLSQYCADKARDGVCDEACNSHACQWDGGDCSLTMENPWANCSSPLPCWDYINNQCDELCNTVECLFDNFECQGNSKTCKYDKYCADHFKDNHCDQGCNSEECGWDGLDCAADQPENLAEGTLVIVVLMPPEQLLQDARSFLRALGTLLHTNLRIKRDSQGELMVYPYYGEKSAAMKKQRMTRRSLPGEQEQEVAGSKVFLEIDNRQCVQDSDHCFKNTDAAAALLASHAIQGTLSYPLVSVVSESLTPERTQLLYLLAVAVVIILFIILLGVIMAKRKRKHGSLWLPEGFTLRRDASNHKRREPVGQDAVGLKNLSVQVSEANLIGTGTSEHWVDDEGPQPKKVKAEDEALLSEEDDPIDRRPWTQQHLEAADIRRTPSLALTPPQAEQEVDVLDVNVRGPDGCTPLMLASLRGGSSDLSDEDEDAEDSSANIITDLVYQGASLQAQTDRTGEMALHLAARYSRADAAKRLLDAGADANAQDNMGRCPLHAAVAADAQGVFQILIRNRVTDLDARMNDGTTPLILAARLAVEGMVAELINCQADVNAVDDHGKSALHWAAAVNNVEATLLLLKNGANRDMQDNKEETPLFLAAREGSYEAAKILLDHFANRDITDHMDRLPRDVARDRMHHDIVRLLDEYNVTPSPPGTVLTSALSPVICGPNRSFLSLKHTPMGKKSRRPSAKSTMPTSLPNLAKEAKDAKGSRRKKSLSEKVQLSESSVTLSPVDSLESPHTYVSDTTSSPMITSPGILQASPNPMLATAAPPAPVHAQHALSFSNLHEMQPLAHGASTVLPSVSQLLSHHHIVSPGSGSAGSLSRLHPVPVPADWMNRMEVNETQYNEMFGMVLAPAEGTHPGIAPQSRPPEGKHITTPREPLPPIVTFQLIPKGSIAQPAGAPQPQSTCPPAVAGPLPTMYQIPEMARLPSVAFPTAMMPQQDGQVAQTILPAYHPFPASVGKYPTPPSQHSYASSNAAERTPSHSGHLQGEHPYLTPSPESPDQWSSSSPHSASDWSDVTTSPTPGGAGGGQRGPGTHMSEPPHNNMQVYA
Chain of Pro-neuregulin-1, membrane-bound isoform (Homo sapiens) (Q02297 whole entry, looked up, the tested form may be a part, canonical isoform): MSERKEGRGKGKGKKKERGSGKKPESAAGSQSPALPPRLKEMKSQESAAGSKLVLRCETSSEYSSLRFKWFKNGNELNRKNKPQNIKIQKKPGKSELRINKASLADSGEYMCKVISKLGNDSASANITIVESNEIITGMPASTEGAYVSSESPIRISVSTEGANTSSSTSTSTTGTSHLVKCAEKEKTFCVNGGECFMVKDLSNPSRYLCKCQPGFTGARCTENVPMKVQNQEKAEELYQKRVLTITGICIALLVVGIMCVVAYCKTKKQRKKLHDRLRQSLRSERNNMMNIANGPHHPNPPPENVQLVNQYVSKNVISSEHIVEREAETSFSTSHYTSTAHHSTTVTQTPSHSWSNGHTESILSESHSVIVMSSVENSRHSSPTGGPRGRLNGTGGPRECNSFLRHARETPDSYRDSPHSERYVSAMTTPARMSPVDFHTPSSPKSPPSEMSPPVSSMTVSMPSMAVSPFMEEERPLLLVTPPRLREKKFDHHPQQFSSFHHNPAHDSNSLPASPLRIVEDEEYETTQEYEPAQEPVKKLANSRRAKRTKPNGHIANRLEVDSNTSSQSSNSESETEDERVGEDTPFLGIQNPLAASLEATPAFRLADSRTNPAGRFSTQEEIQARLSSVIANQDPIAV

Take `CCCCCC1=C2CNC(Cc3ccccc3)(C(=O)OC)C=C2C(C)C1=O` (stereo not given): the composite z-score in assay [1] is 1.16; in assay [2] it was 0.249; in assay [3], -0.0593; in assay [4], 0.279; in assay [5], 0.227; in assay [6] it was 0.932. Also, the results for the composite z-score in [7], in assay [9] and in assay [10] were 0.446, 0.602 and 0.604, respectively. The z-score in assay [8] is 1.53 (inactive).

With `CC(C)(C)N1CC=CC23O[C@@H]4/C=C\CCCOC(=O)C4[C@H]2C(=O)N(CCCO)[C@@H]3C1=O` (stereo not given in full), the composite z-score in assay [1] is 0.164; in [2] it was -0.496; in assay [3], -0.203; in assay [4], -0.147; in [5], -0.864; in assay [6], 1.07. Also, the composite z-score in assay [7] was 1.1; in assay [9], -0.582; in assay [10], -0.286. In addition, the z-score in assay [8] was 0.502 (inactive).

As for `CC(C)=C1C(=O)C(c2ccccc2)=C2CN3C(=O)N(CCc4ccccc4)C(=O)[C@]3(C)[C@H]21`, the composite z-score is 0.532 in [1]; -0.0272 in assay [2]; 0.15 in assay [3]; 0.265 in assay [4]; 1.26 in [5]; 1.81 in [6]. Further, the composite z-score in [7] is 1.07; in assay [9], 0.64; in [10] it was -0.0346. Besides, the z-score in assay [8] was 0.863 (inactive).

For `CC(C)N1C(=O)c2ccccc2[C@@H](C(=O)NCC(F)(F)F)[C@@H]1c1ccc(CO)cc1`, the composite z-score in assay [1] was 0.277; in [2], -1.16; in assay [3], -0.133; in assay [4] it was -0.0347; in assay [5], -1.07; in [6] it was 0.156. Moreover, the values for the composite z-score in assay [7], in assay [9] and in assay [10] were 1.21, -0.0934 and -0.169, respectively. In assay [8], the z-score is 0.0294 (inactive).

As to `COc1ccccc1CN1C(=O)c2ccccc2[C@](Cc2ccccc2I)(C(=O)NCC(C)C)[C@@H]1c1ccc(CO)cc1`, the composite z-score is 1.21 in assay [1]; 0.204 in assay [2]; -0.0049 in [3]; -0.452 in assay [4]; -0.396 in assay [5]; 1.2 in [6]. For the same molecule, the results for the composite z-score in [7], in [9] and in assay [10] were 1.15, 0.0126 and 0.142, respectively. Further, in assay [8], the z-score was -2.55 (inactive).

`COc1cc(OC)c(C(O)C2C=CC3C(=O)N(c4ccccc4)C(=O)C3N2Nc2ccc(C(C)C)cc2)cc1Br` (stereo not given): the composite z-score was 0.108 in assay [1]; -0.0919 in [2]; 0.0559 in assay [3]; 0.774 in assay [4]; 1.44 in [5]; 1.4 in assay [6]. Further, the composite z-score in assay [7] is 1.28; in assay [9] it was 1.2; in assay [10], -0.0994. Further, the z-score in assay [8] was -2.19 (inactive).

Regarding `O=C1O[C@H](c2ccccc2)[C@H](c2ccccc2)N2[C@H]1[C@@H](C(=O)O)[C@]1(C(=O)Nc3ccc(C#CCCO)cc31)[C@H]2c1ccc(OCCO)cc1`, the composite z-score in assay [1] was 0.282; in assay [2] it was 1.12; in assay [3], -0.12; in assay [4] it was 0.826; in assay [5] it was 0.89; in [6], 1.86. Besides, the composite z-score in assay [7] came to 1.28; in [9], 0.101; in assay [10] it was 0.189. Moreover, in [8], the z-score was -0.708 (inactive).

For `COCCOC(=O)N1C(=O)[C@@]2(c3cc(C#CCC(C(=O)OC)C(=O)OC)ccc31)[C@H](c1ccc(O)cc1)N1[C@H](c3ccccc3)[C@H](c3ccccc3)OC(=O)[C@H]1[C@@H]2C(=O)Nc1nc2ccccc2s1`, the composite z-score was -0.0882 in [1]; 1.39 in [2]; 0.0001 in assay [3]; 0.785 in assay [4]; 1.27 in assay [5]; 1.12 in assay [6]. Besides, the composite z-score was 1.27 in assay [7], 0.606 in assay [9] and 0.382 in assay [10]. Besides, in assay [8], the z-score is 0.909 (inactive).

As for `C=CCNC(=O)[C@@H]1[C@H]2C(=O)O[C@H](c3ccccc3)[C@H](c3ccccc3)N2[C@H](c2ccc(OCCO)cc2)[C@@]12C(=O)Nc1ccc(C#CC3(O)CCCCCC3)cc12`, the composite z-score in [1] was 0.0068; in assay [2] it was 0.927; in [3], -0.0765; in [4], 0.592; in [5] it was 1.21; in assay [6], 1.29. The composite z-score in [7] was 1.29; in assay [9], 0.551; in [10] it was -0.0994. In addition, in assay [8], the z-score is 0.803 (inactive).

As to `C[C@@H]1NC(=O)C([C@@H](C)OCc2ccccc2)NC(=O)[C@@]23C(=O)N[C@@H](Cc4ccccc4)C2[C@H](C)[C@@]2(C)O[C@H]2C3/C=C/C/C=C\CNC1=O` (stereo not given in full), the composite z-score is -0.439 in assay [1]; -0.328 in assay [2]; -0.0578 in assay [3]; 0.341 in assay [4]; -0.0879 in [5]; 0.671 in assay [6]. The composite z-score in [7] was 0.503; in [9], -0.502; in assay [10], -0.236. Besides, the z-score in assay [8] was -0.116 (inactive).

As to `COc1ccc(C(O)C2C=CC3C(=O)N(c4ccccc4)C(=O)C3N2Nc2ccc(C#N)cc2)cc1OCc1ccccc1` (stereo not given), the composite z-score turned out to be 1.98 in assay [1]; 1.55 in assay [2]; 0.19 in assay [3]; 0.472 in assay [4]; 1.34 in assay [5]; 2.02 in assay [6]. Besides, the composite z-score in assay [7] stood at 0.823; in assay [9], 1.09; in assay [10], 0.0053. Besides, in [8], the z-score is 0.686 (inactive).

In the case of `CCCCCC1=C2CNC(CC(C)C)(C(=O)OC)C=C2C(C)C1=O` (stereo not given), the composite z-score in assay [1] was 1.08; in assay [2] it was -0.176; in assay [3] it was 0.185; in assay [4], 0.0051; in assay [5] it was 0.122; in [6] it was 1.01. For the same molecule, the composite z-score is 0.568 in assay [7], 0.404 in assay [9] and 3.31 in assay [10]. Further, the z-score in assay [8] was 0.51 (inactive).

For the molecule `C=C(COC)C(=O)CC[C@@H](OC(=O)c1ccccc1-c1ccccc1C(=O)O)c1ccc(OCCO)cc1`, the composite z-score was -0.209 in assay [1]; 0.487 in [2]; -0.132 in [3]; -0.252 in assay [4]; -0.638 in assay [5]; -0.335 in assay [6]. For the same molecule, the figures for the composite z-score in assay [7], in assay [9] and in assay [10] were 0.685, -0.0463 and -0.0994, respectively. Further, the z-score in assay [8] was 2.6 (inactive).

For `O=C1C[C@@](C(=O)O)(c2ccc([N+](=O)[O-])cc2)[C@@H](c2ccc(CO)cc2)N1C1CCCCC1`, the composite z-score in assay [1] was -0.0207; in assay [2], 0.748; in [3] it was 0.137; in assay [4] it was 0.687; in [5], 1.46; in assay [6], 1.63. Also, the results for the composite z-score in assay [7], in assay [9] and in [10] were 1.21, 0.905 and -0.0645, respectively. For the same molecule, the z-score in [8] was -0.118 (inactive).

Take `CN1C(=O)C2C(C1=O)C1C=C(CCCO)C2C(C2CC2)N1Cc1cccc(OC(F)(F)F)c1` (stereo not given): the composite z-score in assay [1] is -0.143; in assay [2], -0.122; in assay [3], -0.13; in assay [4], -0.203; in assay [5], -0.254; in assay [6], 2. For the same molecule, the composite z-score in [7] was 1.3; in [9], 0.0794; in assay [10], -0.242. The z-score in assay [8] is -0.688 (inactive).

Take `CCOC(=O)C[C@H]1[C@H](OC(=O)Cc2ccc3c(c2)OCO3)[C@@H](NC(=O)Cc2ccc(OC)cc2)c2cc(OCCCO)ccc2N1C(=O)Cc1ccc(OC)cc1`: the composite z-score in [1] was -0.199; in [2], 0.225; in [3], -0.128; in [4], 0.209; in assay [5], 0.121; in [6], 0.007. For the same molecule, the composite z-score in [7] amounted to 0.501; in assay [9] it was 0.255; in assay [10], 0.132. For the same molecule, the z-score in [8] was -3.1 (inactive).
